Test results: PubChem BioAssay (Tox21)
“And” between values parts separate entries of the source, which are not always exact repeats. Equal values may be shown once. Results filed as inconclusive are left out. A call without a number means that no potency is given here. More than one record can exist for a structure, and the calls need not agree. The source made the active and inactive calls. Unless noted, calls follow the shape of the dose curve; as a rule, active = well fitted curve in the direction sought with a large enough effect in the repeat runs; inconclusive = weak or mixed curves; inactive = no such curve, though single readings can be large; an effect the other way counts as inactive or inconclusive.

What was measured:
[1] = qHTS assay to identify aromatase inhibitors - cell viability counter screen (AID 743084);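 also: cells stimulated with testosterone during compound exposure; nearly all actives have a fitted effect of over 55% in size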; also: potency is read from the fitted curve at half-maximal effect
[2] = target: Aryl hydrocarbon receptor (Homo sapiens) (UniProt P35869); test: qHTS assay to identify small molecule that activate the aryl hydrocarbon receptor (AhR) signaling pathway (AID 743085); also: nearly all actives have a fitted effect of over 15% in size; also: potency is read from the fitted curve at half-maximal effect;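 as to activation: HG2L7.5c1 human HepG2 liver cells with stably integrated DRE-driven firefly reporter; series mostly up to about 70 µM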
Sequence of Aryl hydrocarbon receptor (Homo sapiens) (P35869 whole entry, looked up): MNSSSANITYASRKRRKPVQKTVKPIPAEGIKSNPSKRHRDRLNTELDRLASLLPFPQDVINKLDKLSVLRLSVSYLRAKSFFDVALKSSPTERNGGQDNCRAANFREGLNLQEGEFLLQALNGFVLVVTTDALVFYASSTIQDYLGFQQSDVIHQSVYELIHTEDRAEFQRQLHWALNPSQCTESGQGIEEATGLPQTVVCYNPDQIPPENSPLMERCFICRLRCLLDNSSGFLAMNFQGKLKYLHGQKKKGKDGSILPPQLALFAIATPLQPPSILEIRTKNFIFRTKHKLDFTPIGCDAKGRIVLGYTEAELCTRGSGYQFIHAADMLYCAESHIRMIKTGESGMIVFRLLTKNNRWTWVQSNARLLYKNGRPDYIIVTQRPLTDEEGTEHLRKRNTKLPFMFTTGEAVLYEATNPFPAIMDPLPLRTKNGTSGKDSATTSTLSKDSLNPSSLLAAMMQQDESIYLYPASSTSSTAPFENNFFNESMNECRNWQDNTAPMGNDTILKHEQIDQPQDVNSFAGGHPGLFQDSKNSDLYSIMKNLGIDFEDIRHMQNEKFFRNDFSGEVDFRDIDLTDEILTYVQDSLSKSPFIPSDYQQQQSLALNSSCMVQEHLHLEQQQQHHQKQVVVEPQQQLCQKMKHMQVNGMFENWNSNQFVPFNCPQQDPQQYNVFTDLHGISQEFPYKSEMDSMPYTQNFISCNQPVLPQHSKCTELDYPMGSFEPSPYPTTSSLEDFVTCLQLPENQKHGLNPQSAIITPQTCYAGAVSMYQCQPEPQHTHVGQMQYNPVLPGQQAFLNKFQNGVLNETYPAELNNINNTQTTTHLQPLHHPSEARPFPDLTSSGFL
Outline: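 Cell line HG2L7.5c1 (human hepatoma, 20× DRE-luc). Plated, 5 h 37C, compound/DMSO added, 24 h 37C. CellTiter-Fluor 30 min 37C → fluorescence; then ONE-Glo 30 min RT → luminescence.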

[3] = qHTS assay to identify small molecule that activate the aryl hydrocarbon receptor (AhR) signaling pathway - cell viability counter screen (AID 743086); also: nearly all actives have a fitted effect of over 45% in size; also: potency is read from the fitted curve at half-maximal effect
Outline: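 HepG2-AhR-luc (HG2L7.5c1) cells, 4000/well, treated 24 h at 37 C with compound; viability measured as CellTiter-Fluor fluorescence after 30 min in the same wells as the luciferase read.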

[4] = target: Peroxisome proliferator-activated receptor gamma (Homo sapiens) (UniProt P37231); test: qHTS assay to identify small molecule agonists of the peroxisome proliferator-activated receptor gamma (PPARg) signaling pathway (AID 743094; active = well fitted activation curve with a large enough effect in the signal ratio in the repeat runs, not every such curve was filed as active; the % refers to the signal ratio)
Sequence of Peroxisome proliferator-activated receptor gamma (Homo sapiens) (P37231 whole entry, looked up): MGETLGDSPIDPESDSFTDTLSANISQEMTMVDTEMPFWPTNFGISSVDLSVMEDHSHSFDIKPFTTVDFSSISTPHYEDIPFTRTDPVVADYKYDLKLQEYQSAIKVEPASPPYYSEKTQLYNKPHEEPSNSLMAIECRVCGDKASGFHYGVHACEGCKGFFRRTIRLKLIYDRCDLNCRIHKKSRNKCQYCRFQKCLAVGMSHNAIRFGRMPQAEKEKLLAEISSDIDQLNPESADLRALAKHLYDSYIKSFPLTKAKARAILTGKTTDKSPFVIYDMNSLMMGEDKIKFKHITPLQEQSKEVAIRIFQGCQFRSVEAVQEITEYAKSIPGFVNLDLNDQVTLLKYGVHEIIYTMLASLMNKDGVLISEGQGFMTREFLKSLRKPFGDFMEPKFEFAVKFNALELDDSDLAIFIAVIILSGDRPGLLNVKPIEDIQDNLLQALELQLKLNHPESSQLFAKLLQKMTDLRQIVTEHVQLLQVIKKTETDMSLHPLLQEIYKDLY
Outline: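 Following 5 h plating at 37C, PPARg-bla HEK293H cells receive compound or DMSO for 17 h; fluorescence intensity is recorded after LiveBLAzer B/G loading for 1 h at room temperature.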

[5] = qHTS assay to identify small molecule antagonists of the peroxisome proliferator-activated receptor gamma (PPARg) signaling pathway - cell viability counter screen (AID 743194); conditions: Potency: co-treated with 50 nM rosiglitazone; also: nearly all actives have a fitted effect of over 55% in size; also: potency is read from the fitted curve at half-maximal effect
Outline: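 Cytotoxicity counter screen in PPARg-bla HEK293H cells, same wells as reporter assay. Compounds plus 50 nM rosiglitazone (final) for 17 h at 37 C, then viability read by CellTiter-Glo luminescence.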

[6] = qHTS assay for small molecule agonists of the antioxidant response element (ARE) signaling pathway - cell viability counter screen (AID 743203; calls by dose curve; also: nearly all actives have a fitted effect of over 55% in size; also: potency is read from the fitted curve at half-maximal effect)
Outline: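 Compounds in DMSO were pinned onto ARE-bla HepG2 cells plated 5 hrs earlier at 2,000 cells/well. Sixteen hours later at 37C/5% CO2, CellTiter-Glo was added and luminescence measured after 30 min at room temperature.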

[7] = qHTS assay for small molecule activators of the heat shock response signaling pathway - cell viability counter screen (AID 743209); also: nearly all actives have a fitted effect of over 50% in size; also: potency is read from the fitted curve at half-maximal effect
Outline: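 Counter screen for cytotoxicity in HeLa HSE-bla reporter cells. Treatment was 5 h at 37 C; viability was detected by luminescent ATP assay (CellTiter-Glo) in the same wells as the beta-lactamase read.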

[8] = qHTS assay for small molecule activators of the heat shock response signaling pathway (AID 743210; active = well fitted activation curve with a large enough effect in the signal ratio in the repeat runs, with a control signal flat, not every such curve was filed as active; the % refers to the signal ratio; also: series mostly up to about 63 µM)
Outline: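 HSE-bla HeLa cells (beta-lactamase reporter under heat shock response elements), plated overnight, then exposed to compounds 5 h at 37 C; LiveBLAzer B/G FRET substrate added, 2.5 h at room temperature, fluorescence intensity read.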

[9] = target: Peroxisome proliferator-activated receptor gamma (Homo sapiens) (UniProt P37231); test: qHTS assay to identify small molecule antagonists of the peroxisome proliferator-activated receptor gamma (PPARg) signaling pathway (AID 743191; calls by dose curve; also: nearly all actives have a fitted effect of over 30% in size; also: potency is read from the fitted curve at half-maximal effect)
Outline: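 GeneBLAzer PPARg UAS-bla HEK293H cells, 5 h post-plating, exposed to compounds 17 h at 37C. LiveBLAzer B/G FRET substrate added for 1 h at room temperature; beta-lactamase reporter read by fluorescence intensity.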

[10] = qHTS assay for small molecule agonists of the antioxidant response element (ARE) signaling pathway (AID 743202; active = well fitted activation curve with a large enough effect in the signal ratio in the repeat runs, not every such curve was filed as active; the % refers to the signal ratio; also: potency is read from the fitted curve at half-maximal effect)
Outline: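 ARE-bla HepG2 cells (beta-lactamase reporter under the antioxidant response element), plated 5 hours, then exposed to compounds 16 hours at 37 C. LiveBLAzer B/G FRET substrate added for 2 hours at room temperature; fluorescence intensity read.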

Row | SMILES | Potency [1] | Potency [2] | Potency [3] | Potency [4] | Potency [5] | Potency [6] | Potency [7] | outcome [8] | Potency [9] | Potency [10]
1 | CCCCC(CC)COP(=O)(Oc1ccccc1)Oc1ccccc1 (stereo not given) | inactive | inactive | inactive | inactive | inactive | inactive | inactive | inactive |  | 
2 | COc1cc(Cl)c(OC)cc1Cl | inactive | inactive | inactive | inactive |  | inactive | inactive | inactive |  | 
3 | O=NN1CCNCC1 | inactive | inactive | inactive |  |  | inactive |  |  | inactive | inactive
4 | COCC(C)N(C(=O)CCl)c1c(C)csc1C (stereo not given) | inactive | inactive | inactive | inactive |  |  | inactive | inactive |  | 4.33 µM (active)
5 | C=CC(C)=O | inactive | inactive | inactive | inactive |  | inactive | inactive | inactive |  | inactive
6 | CC(=O)[C@H]1CC[C@H]2[C@@H]3CC[C@H]4C[C@](C)(O)CC[C@]4(C)[C@H]3CC[C@]12C | inactive | inactive | inactive | inactive | inactive | inactive | inactive | inactive |  | 
7 | CCCCCCCCCC(=O)O[C@H]1CC[C@H]2[C@@H]3CCC4=CC(=O)CC[C@@H]4[C@H]3CC[C@]12C | inactive | inactive | inactive | inactive | inactive | inactive |  | inactive |  | 
8 | ClCC(Br)CBr (stereo not given) | inactive | inactive | inactive | inactive |  | inactive | inactive | inactive |  | inactive
9 | O=S1(=O)OC(c2cc(Br)c(O)c(Br)c2)(c2cc(Br)c(O)c(Br)c2)c2ccccc21 | 25 µM (active) | inactive | 28.1 µM (active) |  |  |  |  | inactive | inactive | inactive
10 | COC(=O)C(Cl)C(=O)OC | inactive | inactive | inactive | inactive | inactive | inactive |  | inactive |  | 
11 | CC(C)(OO)c1ccccc1 | inactive | inactive | inactive |  | inactive | 61.1 µM (active) | 49 µM (active) |  | inactive | 
12 | Brc1ccccc1 | inactive | inactive | inactive |  | inactive | inactive | inactive | inactive | inactive | inactive
13 | CCC(Cl)CCl (stereo not given) | inactive | inactive | inactive |  | inactive | inactive | inactive | inactive | inactive | inactive
14 | O=C1C(Cl)C(CCl)CN1c1cccc(C(F)(F)F)c1 (stereo not given) | inactive | 48.6 µM (active) | inactive |  | inactive | inactive | inactive | inactive | 21.9 µM (active) | 
15 | Cc1c(F)c(F)c(COC(=O)C2C(/C=C(\Cl)C(F)(F)F)C2(C)C)c(F)c1F (stereo not given) | inactive | inactive | inactive |  | inactive | inactive | inactive | inactive | inactive | 
16 | Cc1ccc2ccccc2c1 | inactive | inactive | inactive | inactive | inactive | inactive | inactive | inactive |  | 

Row | SMILES | Potency [1] | Potency [2] | Potency [3] | Potency [4] | Potency [5] | Potency [6] | Potency [7] | outcome [8] | Potency [9] | Potency [10]
17 | O=C(O)C1(c2ccc3c(c2)OC[C@H](Cc2ccc(-c4ccccc4)cc2)[C@H]3O)CCCC1 | inactive | inactive | inactive |  | 43.6 µM (active) |  |  |  |  | 
18 | c1ccc(CN2CCNCC2)cc1 | inactive | inactive | inactive |  | inactive | inactive | inactive |  |  | inactive
19 | Clc1cc(Cl)c(Cl)c(Cl)c1 | inactive | inactive | inactive |  |  | inactive | inactive | inactive |  | inactive
20 | Nc1ccc(N=Nc2ccc(-c3ccc(N=Nc4c(S(=O)(=O)O)cc5cc(S(=O)(=O)O)c(N=Nc6ccccc6)c(O)c5c4N)cc3)cc2)c(N)c1 | 31.3 µM (active) | 5.56 µM (active) | 39.4 µM (active) |  | inactive | inactive | inactive |  |  | inactive
21 | OC(c1ccc(Cl)cc1)(c1ccc(Cl)cc1)c1cccnc1 | inactive | inactive | inactive |  |  | 61.1 µM (active) | inactive |  |  | 
22 | C=CCN1CC[C@]23c4c5ccc(O)c4O[C@H]2C(=O)CC[C@@]3(O)[C@H]1C5 | inactive | inactive | inactive |  | inactive | inactive | inactive | inactive |  | inactive
23 | CC(=O)CCC(C)=O | inactive | inactive | inactive |  |  | inactive |  | inactive |  | inactive
24 | O=C1NCN(c2ccccc2)C12CCN(CCCOc1ccc(F)cc1)CC2 | inactive | inactive | 5.31 µM (active) |  | inactive |  | inactive |  |  | 2.37 µM (active)
25 | COCCOCCO | inactive | inactive | inactive |  | inactive |  | inactive | inactive |  | 
26 | O=C(NC(=O)c1c(F)cccc1F)Nc1cc(Cl)c(Oc2ncc(C(F)(F)F)cc2Cl)c(Cl)c1 | inactive | inactive | inactive |  | inactive |  | inactive |  |  | 
27 | C[N+](C)(C)CCCl | inactive | inactive | inactive |  | inactive | inactive | inactive | inactive |  | inactive
28 | O=NN1CCCCCC1 | inactive | inactive | inactive |  | inactive | inactive | inactive | inactive |  | inactive
29 | O=Cc1ccc(Cl)cc1Cl | inactive | inactive | inactive |  | inactive | inactive | inactive | inactive |  | inactive
30 | O=C(CCl)c1ccc(Cl)cc1Cl | inactive | inactive | inactive |  |  | inactive and 26.6 µM (active) | 8.41 µM (active) |  |  | 5.31 µM (active)
31 | C(=NC1CCCCC1)=NC1CCCCC1 | inactive | inactive | inactive |  | 4.93 µM (active) and 3.47 µM (active) | 3.08 µM (active) and 3.06 µM (active) | inactive | inactive |  | 
32 | CO/C=C(/C(=O)OC)c1ccccc1COc1cccc(C(F)(F)F)n1 | 61.1 µM (active) | inactive | inactive |  |  |  | inactive | inactive | 4.36 µM (active) | 
